MCF10A rerep: inducers of DNA re-replication in MCF 10A breast cells; MCF 10A DNA re-replication, Hoechst nuclear intensity, 48 h; Potency, µM (series often up to 46.1 µM), for inactives: at the highest dose activity, positive = re-replication, actives largely listed as activators; 2.9% of 350,000 active; AID 624296; further: potency means the concentration at half of the fitted maximal effect; % of control where 0% means no effect; nearly all actives have a fitted effect of over 50% in size
IL-1B inflam inh: inhibitors of inflammasome signaling (IL-1 beta secretion) | THP-1 LPS/ATP IL-1B secretion, AlphaLISA, 16 h; stronger effect = lower value | AID 743279 | 4.7% of 360,000 active | activity change, % at 57.5 µM; in the data active means activity change below about -50%; inconclusive means mostly about -30% to -49%; further: on the % scale 0 is the no-effect control and ±100 the full control effect
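THP-1 cells pretreated 1 hr with compounds (up to 57.5 uM final), then stimulated with LPS (250 ng/mL final) plus ATP (1.25 mM final); secreted IL-1B measured by AlphaLISA after 16 hr, decreased signal indicating inhibition.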
DT40 TDP1 CPT: growth inhibition of DT40 Tdp1-/-;hTDP1 cells with camptothecin (screen for TDP1 inhibitors) | chicken DT40 Tdp1-/-;hTDP1 cells + 20 nM CPT, ATP luminescence, 48 h | Potency, µM (titrated, usually from 46.2 µM), without a hit: at the highest dose activity change, negative = growth inhibition, actives largely listed as inhibitors | 12% of 420,000 active | AID 686979; further: potency means the concentration at half of the fitted maximal effect; on the % scale 0 is the no-effect control and ±100 the full control effect; nearly all actives have a fitted effect of over 55% in size
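Chicken DT40 Tdp1-/- cells complemented with human TDP1, 400 cells/well, exposed to compounds plus 20 nM camptothecin for at least 48 h at 37 C; viability read as ATP content by CellTiter-Glo luminescence.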
SW480 rereplic: inducers of DNA re-replication in SW480 colon cancer cells. SW480 DNA re-replication, Hoechst DNA content imaging, 48 h. Potency, µM (doses to about 46.1 µM), inactives show top-dose re-replication activation, hits mostly activators. AID 624297. 1.8% of 340,000 active; further: potency means the concentration at half of the fitted maximal effect; % of control where 0% means no effect; nearly all actives have a fitted effect of over 55% in size
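Compounds, transferred as 23 nL by pin tool, were incubated with cells for 48 hr; DNA content per nucleus was then quantified by Hoechst staining and fluorescence plate imaging.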
DT40 TDP1 no CPT: qHTS for Inhibitors of human tyrosyl-DNA phosphodiesterase 1 (TDP1): qHTS in cells in absence of CPT | DT40 Tdp1-/- hTDP1 cells, no CPT, ATP luminescence, 48 h | Potency, µM (highest dose often 46.2 µM), for inactives: top-dose activity change, negative = growth inhibition, most hits filed as inhibitors | 15% of 420,000 active; further: potency means the concentration at half of the fitted maximal effect; on the % scale 0 is the no-effect control and ±100 the full control effect; nearly all actives have a fitted effect of over 55% in size
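Luminescent ATP content (CellTiter-Glo) served as the growth readout. Knockout chicken DT40 cells expressing human TDP1 were exposed to compounds without camptothecin for a minimum 48 hr at 37 °C.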
BCR signal inh: chronic active BCR signaling inhibition; ABC-DLBCL IkBa-CBG/CBR reporter, luminescence ratio, 4 h; Potency, µM (titrated, usually from 46.1 µM), inactives show at the highest dose activity change, negative = inhibition, hits mostly inhibitors; 0.05% of 340,000 active; active means well fitted inhibition curve with a large enough effect in the signal ratio, with a control signal flat, not every such curve was filed as active; inconclusive means small, poorly fitted or top-dose-only effect, or effect the other way, or a change in a side signal; the % refers to the signal ratio;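 further: potency means the concentration at half of the fitted maximal effect; plate controls were basal doxycycline-induced cells for no effect and cells given 10 µM MG132 for full effect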
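TMD8 human ABC-DLBCL cells with doxycycline-inducible IκBα–green luciferase fusion and unfused red luciferase, in 0.5% FBS medium; compounds up to 46 uM, 4 h at 37C. Green/red luminescence ratio, filter-overlap corrected, fitted to concentration-response curves.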
An asterisk follows results filed as active; ? = inconclusive; · = not tested or not shown; ! = not active in a repeat; [ ] = remark or other dose. In the library only some 19% were active in any assay of this set; here they are far more common. Unless noted, the call rests on the fitted dose curve; in most records, active means well fitted curve in the direction sought with a large enough effect; inconclusive means small, poorly fitted or top-dose-only effect, or another doubt; inactive means no such curve, though single readings can be large; an effect the other way counts as inactive or inconclusive.

SMILES	MCF10A rerep	IL-1B inflam inh	DT40 TDP1 CPT	SW480 rereplic	DT40 TDP1 no CPT	BCR signal inh
CCc1ccccc1NC(=O)C1CCN(S(=O)(=O)c2ccc3[nH]c(=O)ccc3c2)CC1	·	·	5%	·	9%	·
Cc1ccc(-c2nc3cnccn3c2Nc2c(C)cccc2C)o1	21µM*	13	5.8µM*	?	10µM*	?
COc1ccc(/C(O)=C2/C(=O)C(=O)N(CCN3CCNCC3)C2c2cccc([N+](=O)[O-])c2)cc1 (centres undefined)	?	-6	-10%	-3%	-2%	7%
O=C(Nc1ccccc1-c1nc2ccccc2[nH]1)c1sc2ccccc2c1Cl	2%	·	·	-4%	·	0%
COc1ccc2nc(NC(=O)c3ccc(NC(=O)C4CCCO4)cc3)sc2c1 (centres undefined)	21µM*	-2	?	?	?	?
COC(=O)/C=C1\N/C(=N/c2nc(C)c3cc(OC)ccc3n2)NC1=O	9%	15	12µM*	1%	9.2µM*	1%
CNC(=O)c1ccc2nc(-c3ccco3)c(-c3ccco3)nc2c1	·	·	20µM*	·	?	·
COc1ccc(C(=O)NCCOc2cccc(Oc3ccccc3)c2)cc1OC	6%	0	?	-2%	12µM*	?
COc1cc(/C=C(/NC(=O)c2ccccc2)C(=O)Nc2ccc(O)cc2)c([N+](=O)[O-])cc1OC	-3%	-2	5%	0%	12%	-12%
O=C(OCC(=O)N1CCCC1=O)C1COc2ccccc2O1 (centres undefined)	-3%	6	-7%	2%	6%	0%
CCCc1nc2ccccc2c(=O)n1/N=C/c1ccccc1O	?	36	?	?	-22%	?
Cc1ccc2nc3cc([N+](=O)[O-])cc([N+](=O)[O-])c3cc2c1	?	-73*	0.46µM*	0.65µM*	0.58µM*	6%
Cc1cnc(C(=O)NNC(=O)c2ccc(Br)cc2)cn1	-2%	77	3.7µM*	-53%	5.8µM*	-26%
COc1ccc(/C=C2\CCc3ccccc3C2=O)cc1OC	?	10	?	?	?	?
COc1ccc(-n2nc3c(N4CCC(C(=O)NC5CCCCC5)CC4)nnc(C)c3c2C)cc1	-4%	25	13µM*!	8%	15µM*!	1%
CCOC(=O)CNC(=O)C1(NC(=O)CNC(=O)OCc2ccccc2)CCCC1	-2%	?	1%	-7%	0%	·
CCN(CC)CCCn1c2c(c(SCC(=O)Nc3nc4ccccc4s3)nc1=O)CCC2	4%	-51*	-85%	-1%	?	?
OC[C@@H]1CN(Cc2ccc3c(c2)OCO3)C[C@H](n2cnc3c(NCc4ccncc4)ncnc32)O1	·	-1	-18%	·	-12%	·
CSc1n[nH]c(N)c1S(=O)(=O)c1ccc(Cl)cc1	4%	7	-9%	-12%	10%	-11%
CC(=O)Nc1ccc(NC(=O)CC2(CC(=O)N3CCOCC3)CCCC2)cc1	1%	8	7%	-1%	-21%	2%
C#CCn1c2ccccc2c2nc3ccccc3nc21	-9%	2	4%	-2%	-15%	8%
O=C(Cc1ccccc1)N/N=C/c1ccc([N+](=O)[O-])s1	?	-1	21µM*	?	23µM*	4%
N#Cc1c([N+](=O)[O-])cc([N+](=O)[O-])cc1S(=O)(=O)Cc1ccccc1	?	-112*	0.21µM*	5.2µM*	0.18µM*	?
Cc1nc(NC(=O)c2ccccc2)sc1-c1csc(Nc2ccc(C(=O)O)cc2)n1	?	?	21µM*	?	12µM*	?
Cc1ccccc1S(=O)(=O)NC(=O)C1(C)CCN1C(=O)Cc1cc(F)ccc1F (centres undefined)	·	10	-12%	·	0%	·
SMILES	MCF10A rerep	IL-1B inflam inh	DT40 TDP1 CPT	SW480 rereplic	DT40 TDP1 no CPT	BCR signal inh
COc1ccc(-c2[nH]ncc2CN2CCC(O)(c3ccc(Cl)cc3)CC2)cc1	2%	-59*	?	-4%	10µM*	?
CCOc1ccc(Cl)cc1C1=CC(=O)C[C@H](c2ccc(OC)cc2)C1	?	74	2.9µM*	3.7µM*	4.1µM*	?
O=C(O)Cn1nnc(-c2ccc(OCc3cccc(C(F)(F)F)c3)cc2)n1	·	·	-3%	·	-2%	15%
COc1cccc(C=NNc2nnc(NN=Cc3cccc(OC)c3OC)c3ccccc23)c1OC	?	-63*	23µM*	-4%	21µM*	·
Clc1ccc(-c2nc3c4ccccc4ccn3c2CC2CCCCC2)cc1	·	69	-23%	·	-27%	·
Cc1cccc2sc(N(CCCN(C)C)C(=O)c3ccc4ncsc4c3)nc12	?	?	?	-4%	?	?
Cc1nnc(C)c2c(C)n(-c3ccc4ncccc4c3)c(C)c12	-4%	7	12µM*	10%	?	-13%
COc1ccc(S(=O)(=O)NCCS(=O)(=O)N2CCN(c3ccccc3)CC2)cc1C	·	·	18µM*	·	23µM*	·
CCN(CC(=O)N1CCCC1)S(=O)(=O)c1cc(C)ccc1OC	0%	2	18%	-6%	-3%	6%
COC(=O)[C@]12CCCCC=C1N(Cc1cccc3ccccc13)C(=O)[C@H](CC(=O)NCC1CCCCC1)C2	·	-15	?	·	18µM*	·
COc1ccc(Br)cc1CN1CCN(S(=O)(=O)Cc2ccccc2)CC1	18%	7	?	14%	8.2µM*	2%
O=C(Nc1ccc(S(=O)(=O)Nc2ccc(F)cc2)cc1)c1ccc(CN2CCOCC2)cc1	?	?	?	?	18µM*	?
CCN1CCN(c2ccc(NC(=O)c3ccc(Br)o3)cc2)CC1	-26%	-6	-12%	-20%	2%	0%
Cc1cc(C(=O)N/N=C/c2c(C)n(C)c3ccccc23)n[nH]1	-2%	-13	19%	232%	?	-4%
O=C(Nc1cccc(C(=O)N2CCN(c3cccc(Cl)c3)CC2)c1)c1ccccc1	?	?	16µM*	?	26µM*	?
COc1ccc(CN(C(=O)c2cc(=O)c3ccccc3o2)C2CCS(=O)(=O)C2)cc1OC (centres undefined)	0%	3	0%	-18%	?	-1%
CNc1ccnc(-c2cccc(NS(C)(=O)=O)c2)n1	·	·	20%	·	12%	·
C/C(=N\NC(=S)NC1CCCCC1)c1ccc(C#N)cc1	1%	24	?	-3%	?	4%
CN(CC(=O)Nc1cccc(F)c1)C(=O)C1CCC(C(=O)N(C)CC(=O)Nc2cccc(F)c2)CC1 (centres undefined)	?	3	-2%	-12%	-10%	·
CCOC(=O)CSc1nc2ccccc2n2c(C)nnc12	0%	13	5%	-4%	-5%	-3%
C/C(CC(=O)NC1CCCCCC1)=N\NC(=O)c1cnccn1	-3%	2	-14%	0.52µM*	-3%	?
Cc1ncc2c(c1CNC(=O)/C=C/c1cccs1)CCN(C(=O)C1CCCO1)C2 (centres undefined)	·	·	-2%[9.04 µM]	·	15%	·

Source: PubChem BioAssay
